Shiga toxin inh – inhibitors of Shiga toxin in Vero cells; Vero cells, Shiga toxin protein synthesis inhibition reporter; inhibition, % at 38.7 µM; actives 9.2% (n = 290,000); in the data active means inhibition mostly above about 28%, no sharp cut-off; inactive means mostly below about 43%; further: 0% is about no effect
NS1 function inh – blocks influenza NS1 protein function | Potency, µM (highest dose often 46.1 µM), for inactives: at the top dose activity, positive = more growth | actives 0.4% (n = 270,000); calls by dose curve; further: potency means the concentration at half of the fitted maximal effect; actives are rising curves; nearly all actives have a fitted effect of over 50% in size
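OD600 was taken as the measure of yeast growth restored by compound in an NS1-expressing S. cerevisiae strain. Cells had been washed out of glucose medium and diluted 1:100 into galactose -URA medium, pH 6.0.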
Pf growth 96h – inhibits malaria parasite growth, 96 h; P. falciparum luciferase reporter growth, 96 h; Potency, µM (top dose mostly 28.7 µM), for inactives: at the top dose activity change, negative = inhibition, hits mostly inhibitors; actives 6.9% (n = 320,000); AID 504834; further: potency means the concentration at half of the fitted maximal effect; on the % scale 0 is the no-effect control and ±100 the full control effect
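Plates of compound plus infected erythrocytes (2% hematocrit, 0.05% parasitemia final) incubate 96 hours, 37 C, 5% CO2. Detection reagent added; reduced luminescence from the parasites' luciferase reporter flags inhibition.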
Pf growth 48h – P. falciparum growth inhibition at 48 hours (one generation) | P. falciparum luciferase growth in erythrocytes, 48 h | Potency, µM (doses to about 28.7 µM), for inactives: top-dose activity change, negative = inhibition, most hits filed as inhibitors | actives 5.9% (n = 310,000) | AID 504832; further: potency means the concentration at half of the fitted maximal effect; on the % scale 0 is the no-effect control and ±100 the full control effect
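First compound was added to culture medium, then infected red cells at 0.1% parasitemia and 2% hematocrit (final). After incubation at 37 C under 5% CO2, luciferase detection reagent was dispensed and light output recorded.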
CHX counter – affects cycloheximide protein synthesis inhibition readout, counter-screen | actives 12% (n = 300,000) | max response, % | cell reporter, cycloheximide protein synthesis inhibition counterscreen | AID 2314; in the data active means max response mostly above about 13%, no sharp cut-off; inactive means mostly below about 14%; further: read at 38.3 µM for the half of the compounds with a filed dose; 0% is about no effect
* = called active by the depositor. In the library only some 21% were active in any assay of this set; here they are far more common. Unless noted, the call rests on the fitted dose curve; in most records, active means well fitted inhibition curve with a large enough effect; inconclusive means small, poorly fitted or top-dose-only effect, or another doubt; inactive means no such curve, though single readings can be large or run the other way.

`CCC(=O)NCCc1nc2cc(NC(=O)COc3ccccc3)ccc2n1C` gave Shiga toxin inh 78*, NS1 function inh 7%, Pf growth 96h -19%, Pf growth 48h 87% and CHX counter 29*.
`O=C(O)CCC(=O)NCCn1c(-c2ccccc2)csc1=Nc1ccccc1` gave Shiga toxin inh 49, NS1 function inh -10%, Pf growth 96h inconclusive, Pf growth 48h -8% and CHX counter 19*.
Screening O=C(NC1CCN(c2ncccn2)CC1)c1ccccc1F returned Shiga toxin inh -21, NS1 function inh 2%, Pf growth 96h -8%, Pf growth 48h 12% and CHX counter 5.
For Cc1ccccc1C(=O)NC1CCN(CC(=O)Nc2ccccc2Cl)CC1 the results were Shiga toxin inh -9, NS1 function inh 7%, Pf growth 96h 0.93µM*, Pf growth 48h -13% and CHX counter -1.
Cc1cnc(C(=O)Nc2nnc(C(C)C)s2)cn1 was read as Shiga toxin inh 71*, NS1 function inh 9%, Pf growth 96h -7%, Pf growth 48h 117% and CHX counter 41*.
Screening O=C(Nc1ccc(Cl)cc1)N1CCOC12CCCCC2 returned Shiga toxin inh 12, NS1 function inh -3%, Pf growth 96h 48%, Pf growth 48h 25% and CHX counter 8.
Screening CC(C)/C(=N/[N+](C)(C)C)c1ccccc1 returned NS1 function inh 0%.
`O=C(NCc1ccccc1C(F)(F)F)C1CC(O)CN1C(=O)Nc1ccccc1` (stereo not given) gave NS1 function inh -15%, Pf growth 96h inconclusive, Pf growth 48h -1% and CHX counter -2.
For Cc1cc(C)n2c(SCC(=O)Nc3ccccc3)nnc2n1 the results were Shiga toxin inh -16, NS1 function inh 5%, Pf growth 96h -29% and CHX counter -3.
Screening COc1ccc(-c2ccc(NC(=O)c3ccco3)cc2)nn1 returned Pf growth 96h -47% and Pf growth 48h inconclusive.
For CCOc1ccc(NC(=O)NC23CC4CC(CC(C4)C2)C3)cc1 the results were Shiga toxin inh 34, NS1 function inh -31%, Pf growth 96h 9%, Pf growth 48h -17% and CHX counter 15*.
CCC(=O)Nc1cccc(NC(=O)c2ccc3c(c2)OCCO3)c1 was read as Shiga toxin inh 56*, NS1 function inh 2%, Pf growth 48h 69% and CHX counter 50*.
For COc1ccccc1Nc1nc(Cl)nc(NC(C)(C)C)n1 the results were Shiga toxin inh 9, NS1 function inh -6%, Pf growth 96h 12%, Pf growth 48h 1% and CHX counter 11*.
For CCOc1ccccc1-c1nnc2n1N=C(c1c(OC)cccc1OC)CS2 the results were Shiga toxin inh 20 and CHX counter 6.
`Cc1ccc(N/C=C/C(=O)c2cccs2)cc1` gave Shiga toxin inh 17, Pf growth 96h inconclusive, Pf growth 48h 333% and CHX counter 24.
For O=c1oc2ccccc2c(NCCO)c1[N+](=O)[O-] the results were Shiga toxin inh -16, Pf growth 96h inconclusive, Pf growth 48h 28% and CHX counter -1.
Screening CCc1nc2ccc(C(=O)N3CCN(c4cccc(C(F)(F)F)c4)CC3)cc2nc1CC returned Shiga toxin inh -9, NS1 function inh 16%, Pf growth 96h inconclusive, Pf growth 48h -17% and CHX counter -7.
Screening CCOC(=O)C1(Cc2ccccc2C)CCCN(Cc2ccc(NC(C)=O)cc2)C1 (stereo not given) returned Shiga toxin inh -5, NS1 function inh -1%, Pf growth 96h inconclusive, Pf growth 48h 5.2µM* and CHX counter -2.
`Cc1oc(-c2ccccc2F)nc1CN1CCC(C(=O)NCCC2=CCCCC2)CC1` gave Shiga toxin inh -16, NS1 function inh 9%, Pf growth 96h inconclusive, Pf growth 48h 1% and CHX counter 19.
Screening O=C(/C=C/c1ccc2c(c1)OCO2)Nc1nc(-c2ccccc2)cs1 returned Shiga toxin inh 39, NS1 function inh -4%, Pf growth 96h inconclusive, Pf growth 48h inconclusive and CHX counter 2.
`CCOC(=O)C1=C(C)OC(N)=C(C#N)C1c1cc2c(cc1Br)OCO2` (stereo not given) gave Shiga toxin inh -15, NS1 function inh -64%, Pf growth 96h 50%, Pf growth 48h -3% and CHX counter 6.
Screening O=C(NC(=S)Nc1cccnc1)c1ccccc1 returned Shiga toxin inh 71*, NS1 function inh -4%, Pf growth 96h 14%, Pf growth 48h 65% and CHX counter 28*.
Screening Cc1ccc(S(=O)(=O)N2CCN(C(=O)CN3CCOCC3)C2c2ccccc2)cc1 (stereo not given) returned Shiga toxin inh 11, NS1 function inh -1%, Pf growth 96h -8%, Pf growth 48h -22% and CHX counter 1.
Cc1onc(COc2ccccc2O)c1Br was read as Shiga toxin inh 53, NS1 function inh -14%, Pf growth 96h 7%, Pf growth 48h 27% and CHX counter 18*.
`Cc1nn(C(=O)c2cccc([N+](=O)[O-])c2)c(C)c1Sc1ccccc1` gave Shiga toxin inh -14, NS1 function inh -13%, Pf growth 96h 11%, Pf growth 48h 4% and CHX counter -3.
COc1ccc(-c2noc(C)c2-c2ccc3ccccc3n2)c(O)c1 was read as Shiga toxin inh -17, NS1 function inh -158%, Pf growth 96h 15µM*, Pf growth 48h 12µM* and CHX counter -4.
CCOC(=O)Cc1csc(NC(=O)CN2C(=O)c3ccccc3C2=O)n1 was read as Shiga toxin inh -4, NS1 function inh -2%, Pf growth 96h 27%, Pf growth 48h 8% and CHX counter -3.
For CCn1c2ccccc2c2cc(N=C3SC(CC(=O)Nc4ccccc4OC)C(=O)N3CCOC)ccc21 (stereo not given) the results were Shiga toxin inh -10, NS1 function inh inconclusive, Pf growth 96h inconclusive, Pf growth 48h 9.3µM* and CHX counter -2.
CCc1cc(SC#N)ccc1N was read as Shiga toxin inh -8, Pf growth 96h inconclusive, Pf growth 48h inconclusive and CHX counter 1.
For Cc1ccc(NC(=O)c2cc(S(=O)(=O)N3CCOCC3)cn2C)cc1F the results were Shiga toxin inh 15, NS1 function inh 0%, Pf growth 96h inconclusive, Pf growth 48h inconclusive and CHX counter -1.
For Cc1cc(OCC(=O)NC2CC2)c2c(C)c(C)c(=O)oc2c1 the results were Shiga toxin inh -4, NS1 function inh 0%, Pf growth 96h 12%, Pf growth 48h -2% and CHX counter -1.
`COc1ccccc1/C=N/NC(=O)c1ccc2c(c1)OCO2` gave Shiga toxin inh 81*, NS1 function inh -2%, Pf growth 96h inconclusive, Pf growth 48h inconclusive and CHX counter 24*.
Cc1cccc(C(=O)Nc2cccnc2Cl)c1 was read as Shiga toxin inh 16, NS1 function inh 4%, Pf growth 96h inconclusive, Pf growth 48h 56% and CHX counter 12*.
Screening Cn1c(CCN2CCCCC2)nc2cc(NC(=O)COc3ccc([N+](=O)[O-])cc3)ccc21 returned Shiga toxin inh -5, NS1 function inh 3%, Pf growth 96h inconclusive, Pf growth 48h inconclusive and CHX counter -2.
